# From PubChem BioAssay (NCATS)
# Values joined by “and” are separate entries in the source; they are usually repeats but may differ in a detail not shown here. Equal values may be shown once. A number with no mark means an inactive call. Inconclusive results are not listed. A call without a number means that no potency is given here. Active and inactive are the calls of the source. Unless noted, calls follow the shape of the dose curve; as a rule, active = well fitted curve in the direction sought with a large enough effect; inconclusive = small, poorly fitted or top-dose-only effect, or another doubt; inactive = no such curve, though single readings can be large; an effect the other way counts as inactive or inconclusive.
# How the values were obtained:
# Es-2 = assay: Primary qHTS to identify gynecologic anti-cancer compounds using libraries of approved drugs and bioactive compounds (AID 1345084); conditions: Gynecologic cancer cell panel viability, ATPlite luminescence, 48 h; series mostly up to 57.5 µM; also: nearly all actives have a fitted effect of over 55% in size; also: potency is read from the fitted curve at half-maximal effect
# Procedure, shortened: (§1)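 Five-concentration response, 48 h; readout is ATP-driven luciferase luminescence.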
# HeLa = assay: as above; conditions: Gynecologic cancer cell panel viability, ATPlite luminescence, 48 h; series mostly up to 57.5 µM
# Procedure, shortened: as §1
# Hek293T = assay: as above; conditions: Gynecologic cancer cell panel viability, ATPlite luminescence, 48 h, control line for the selectivity index; series mostly up to 57.5 µM
# Procedure, shortened: as §1
# JEG-3 = assay: as above; conditions: Gynecologic cancer cell panel viability, ATPlite luminescence, 48 h; series mostly up to 57.5 µM
# Procedure, shortened: as §1
# OV90 = assay: as above; conditions: Gynecologic cancer cell panel viability, ATPlite luminescence, 48 h; series mostly up to 57.5 µM
# Procedure, shortened: as §1
# PA-1 = assay: as above; conditions: Gynecologic cancer cell panel viability, ATPlite luminescence, 48 h; series mostly up to 57.5 µM
# Procedure, shortened: as §1
# Tov-21-G = assay: as above; conditions: Gynecologic cancer cell panel viability, ATPlite luminescence, 48 h; series mostly up to 57.5 µM
# Procedure, shortened: as §1
# Tov112D = assay: as above; conditions: Gynecologic cancer cell panel viability, ATPlite luminescence, 48 h; series mostly up to 57.5 µM
# Procedure, shortened: as §1
# SKOV3 = assay: as above; conditions: Gynecologic cancer cell panel viability, ATPlite luminescence, 48 h; series mostly up to 57.5 µM
# Procedure, shortened: as §1
# astro = assay: Drug repurposing screens with cells derived from glioblastoma tumor samples (AID 1345199); conditions: viability, ATP luminescence, 48 h; series mostly up to 45.9 µM; also: nearly all actives have a fitted effect of over 40% in size; also: potency is read from the fitted curve at half-maximal effect
# Procedure, shortened: (§2)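 Primary testing used CD133+ neurospheres from four GBM patients, seven concentrations, 48 h exposure and ATP-based viability; confirmation added three slower-growing patient lines.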
# [1] = as above; conditions: GBM patient neurospheres viability, ATP luminescence, 48 h
# Procedure, shortened: as §2
# [2] = qHTS assay for small molecule activators of the human pregnane X receptor (PXR) signaling pathway (AID 720659; call rule not given here)
# [3] = biological target: Nuclear receptor subfamily 1 group I member 2 (Rattus norvegicus) (UniProt Q9R1A7); assay: qHTS assay for small molecule activators of the rat pregnane X receptor (rPXR) signaling pathway (AID 651751; call rule not given here); conditions: rPXR reporter cells, luciferase (One-Glo), 24 h
# [4] = qHTS assay to identify inhibitors of the type 1 interferon - major histocompatibility complex class I in skeletal muscle: Counter screen cell viability and HiBit confirmation (AID 1347412); conditions: iHSKM muscle cells + IFN-b, HiBiT or CellTiter-Glo, 24 h; Viability; also: potency is read from the fitted curve at half-maximal effect; nearly all actives have a fitted effect of over 60% in size
# Procedure, shortened: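 CRISPR HLA-B*08:01-HiBit immortalized human myoblasts (C25cl48) stimulated with 4 ng/ml IFN-beta and compounds (12-point 1:3, top 46 uM final) for 24 h at 37 C. Duplicate plates read by HiBit lytic luminescence or CellTiter Glo ATP.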
# [5] = at 45.9 µM (top of the series), tumour line B
# [6] = at 45.9 µM (top of the series), tumour line D
# [7] = at 46.1 µM (top of the series), tumour line C
# Sequence of Nuclear receptor subfamily 1 group I member 2 (Rattus norvegicus) (Q9R1A7 whole entry, looked up): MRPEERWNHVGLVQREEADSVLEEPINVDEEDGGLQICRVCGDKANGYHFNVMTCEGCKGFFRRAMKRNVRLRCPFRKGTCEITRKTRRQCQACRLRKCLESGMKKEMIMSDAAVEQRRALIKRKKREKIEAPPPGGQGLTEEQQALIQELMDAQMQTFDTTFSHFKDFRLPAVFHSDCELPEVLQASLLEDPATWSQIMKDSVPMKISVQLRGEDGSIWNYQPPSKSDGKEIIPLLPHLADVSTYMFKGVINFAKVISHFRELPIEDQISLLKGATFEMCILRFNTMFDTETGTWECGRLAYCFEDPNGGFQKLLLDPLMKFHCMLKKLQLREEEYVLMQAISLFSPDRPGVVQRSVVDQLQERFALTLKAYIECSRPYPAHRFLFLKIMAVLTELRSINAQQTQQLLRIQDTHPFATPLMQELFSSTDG
structure (smiles),measurement,setting,value
COCCCN1CCC(NC(=O)c2cc(Cl)c(N)c3c2OCC3)CC1,Potency,Es-2,inactive
same,Potency,HeLa,inactive
same,Potency,Hek293T,inactive
same,Potency,JEG-3,inactive
same,Potency,OV90,inactive
same,Potency,PA-1,inactive
same,Potency,Tov-21-G,inactive
same,Potency,Tov112D,inactive
CC(C)c1ccc2oc3nc(N)c(C(=O)O)cc3c(=O)c2c1,Potency,Es-2,7.08 µM (active)
same,Potency,HeLa,7.94 µM (active)
same,Potency,Hek293T,7.08 µM (active)
same,Potency,JEG-3,7.94 µM (active)
same,Potency,OV90,6.31 µM (active)
same,Potency,PA-1,5.62 µM (active)
same,Potency,SKOV3,7.08 µM (active)
same,Potency,Tov-21-G,5.01 µM (active)
same,Potency,Tov112D,7.94 µM (active)
same,Potency,astro,1.78 µM (active)
O=C(O)c1cccc(-c2noc(-c3ccccc3F)n2)c1,Potency,Es-2,3.16 µM (active) and 6.31 µM (active)
same,Potency,HeLa,7.08 µM (active) and 10 µM (active)
same,Potency,Hek293T,4.47 µM (active) and 7.08 µM (active)
same,Potency,JEG-3,7.94 µM (active) and 11.2 µM (active)
same,Potency,OV90,12.6 µM (active)
same,Potency,PA-1,3.55 µM (active) and 7.94 µM (active)
same,Potency,SKOV3,10 µM (active) and 12.6 µM (active)
same,Potency,Tov-21-G,5.01 µM (active) and 8.91 µM (active)
same,Potency,Tov112D,7.94 µM (active) and 10 µM (active)
same,Potency,astro,2.51 µM (active)
CC(=O)Nc1ccc(O)cc1,Potency,Es-2,inactive
same,Potency,HeLa,inactive
same,Potency,Hek293T,inactive
same,Potency,JEG-3,inactive
same,Potency,OV90,inactive
same,Potency,PA-1,inactive
same,Potency,Tov-21-G,inactive
same,Potency,Tov112D,inactive
same,"activity, negative = cell killing",[1]; [5],-10.5%
same,"activity, negative = cell killing",[1]; [6],-3.31%
same,"activity, negative = cell killing","[1]; at 46 µM (top of the series), tumour line A",-25.4%
same,"activity, negative = cell killing",[1]; [7],-7.56%
same,Potency,astro,inactive
same,outcome,[2],inactive
N[C@@H](Cc1cc(I)c(Oc2cc(I)c(O)c(I)c2)c(I)c1)C(=O)O,Potency,Es-2,inactive
same,Potency,HeLa,inactive
same,Potency,Hek293T,inactive
same,Potency,JEG-3,inactive
same,Potency,OV90,inactive
same,Potency,PA-1,inactive
same,Potency,SKOV3,inactive
same,Potency,Tov-21-G,inactive
same,Potency,Tov112D,inactive
same,"activity, negative = cell killing",[1]; [5],-5.58%
same,"activity, negative = cell killing",[1]; [6],-1.99%
same,"activity, negative = cell killing",[1]; [7],-6.06%
same,max response,[3],4.68%
S=c1nc[nH]c2nc[nH]c12,Potency,Es-2,5.62 µM (active)
same,Potency,HeLa,5.62 µM (active)
same,Potency,Hek293T,15.8 µM (active)
same,Potency,JEG-3,3.55 µM (active)
same,Potency,OV90,7.08 µM (active)
same,Potency,PA-1,3.16 µM (active)
same,Potency,SKOV3,inactive
same,Potency,Tov-21-G,3.16 µM (active)
same,Potency,Tov112D,8.91 µM (active)
same,"activity, negative = cell killing",[1]; [7],-28%
same,Potency,[1]; tumour line A,5.01 µM (active)
same,Potency,astro,inactive
CC(=O)NC[C@H]1CN(c2ccc(N3CCOCC3)c(F)c2)C(=O)O1,Potency,Es-2,inactive
same,Potency,HeLa,inactive
same,Potency,Hek293T,inactive
same,Potency,JEG-3,inactive
same,Potency,OV90,inactive
same,Potency,PA-1,inactive
same,Potency,SKOV3,inactive
same,Potency,Tov112D,inactive
same,"activity, negative = cell killing",[1]; [5],-14.6%
same,"activity, negative = cell killing",[1]; [6],-26.2%
same,"activity, negative = cell killing",[1]; [7],15.8%
same,Potency,astro,inactive
Cc1ccc(S(=O)(=O)NC(=O)NN2CC3CCCC3C2)cc1 (stereo not given),Potency,Es-2,inactive
same,Potency,HeLa,inactive
same,Potency,Hek293T,inactive
same,Potency,JEG-3,inactive
same,Potency,OV90,inactive
same,Potency,PA-1,inactive
same,Potency,SKOV3,inactive
same,Potency,Tov-21-G,inactive
same,Potency,Tov112D,inactive
same,"activity, negative = cell killing","[1]; at 20 µM (top of the series), tumour line C",-7.38%
same,"activity, negative = cell killing","[1]; at 21.2 µM (top of the series), tumour line B",-4.46%
same,"activity, negative = cell killing","[1]; at 21.2 µM (top of the series), tumour line D",-18.4%
same,Potency,astro,inactive
CC1=C(C)C(=O)C(C(CCCCCC(=O)O)c2ccccc2)=C(C)C1=O (stereo not given),Potency,Es-2,inactive
same,Potency,HeLa,inactive
same,Potency,Hek293T,inactive
same,Potency,JEG-3,inactive
same,Potency,OV90,inactive
same,Potency,PA-1,inactive
same,Potency,SKOV3,inactive
same,Potency,Tov-21-G,inactive
same,Potency,Tov112D,inactive
same,"activity, negative = cell killing",[1]; [5],-10.7%
same,"activity, negative = cell killing",[1]; [6],17%
same,Potency,astro,inactive
CN(C)c1ccc2nc3ccc(=[N+](C)C)cc-3sc2c1,Potency,Es-2,1.78 µM (active)
same,Potency,Hek293T,14.1 µM (active)
same,Potency,JEG-3,2 µM (active)
same,Potency,OV90,12.6 µM (active)
same,Potency,PA-1,0.891 µM (active)
same,Potency,Tov-21-G,10 µM (active)
same,Potency,Tov112D,6.31 µM (active)
same,Potency,astro,5.01 µM (active)
same,Potency,[4],15.7 µM (active)
same,outcome,[2],inactive
COc1cc2nc(N3CCN(C(=O)C4CCCO4)CC3)nc(N)c2cc1OC (stereo not given),Potency,Es-2,inactive
same,Potency,HeLa,inactive
same,Potency,Hek293T,inactive
same,Potency,JEG-3,inactive
same,Potency,OV90,inactive
same,Potency,Tov-21-G,inactive
same,Potency,Tov112D,inactive
same,"activity, negative = cell killing",[1]; [5],-11.4%
same,"activity, negative = cell killing",[1]; [6],-6.51%
same,"activity, negative = cell killing",[1]; [7],-17.4%
same,Potency,astro,inactive
